Measurements published in PubChem BioAssay (Tox21).
Inconclusive results are not listed. Active and inactive are the calls of the source. Calls follow the shape of the dose curve; as a rule, active = well fitted curve in the direction sought with a large enough effect in the repeat runs; inconclusive = weak or mixed curves; inactive = no such curve, though single readings can be large; an effect the other way counts as inactive or inconclusive.

Legend:
[1] = Caspase-3/7 induction in HepG2 cells by small molecules, qHTS assay (AID 1346978); also: nearly all actives have a fitted effect of over 15% in size
Procedure, shortened: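 Wild-type HepG2 cells, 2,000/well, settled 5 hr at 37 C and 5% CO2, then compound-treated for 17 hr; caspase-3/7 activity read by luminescent Caspase-Glo 3/7 after 30 min at room temperature.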

[2] = Caspase-3/7 induction in CHO-K1 cells by small molecules, qHTS cell viability counter screen (AID 1346979); also: nearly all actives have a fitted effect of over 35% in size; also: potency is read from the fitted curve at half-maximal effect
Procedure, shortened: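 Cytotoxicity counter screen: CellTiter-Fluor added to compound-treated wild-type CHO-K1 cells at 16 h (37C, 5% CO2), fluorescence measured 1 h later; same wells as caspase-3/7 measurement.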

[3] = Caspase-3/7 induction in HepG2 cells by small molecules, qHTS cell viability counter screen (AID 1346981); also: series mostly up to about 92 µM; nearly all actives have a fitted effect of over 30% in size
Procedure, shortened: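 Counter screen for cytotoxicity: HepG2 exposed 16 hr to compounds, then CellTiter-Fluor viability signal (fluorescence, 1 hr reagent incubation).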

[4] = target: Nuclear receptor subfamily 1 group I member 2 (Homo sapiens) (UniProt O75469); experiment: Human pregnane X receptor (PXR) small molecule agonists, qHTS assay (AID 1346982); also: nearly all actives have a fitted effect of over 35% in size; also: potency is read from the fitted curve at half-maximal effect
Procedure, shortened: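 Luminescence (ONE-Glo, 30 min RT) after 24 hr compound exposure of PXR-Luc HepG2 cells; cells rested 5 hr post-plating in 5% charcoal-stripped FBS medium.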

[5] = target: Cytochrome P450 2D6 (Homo sapiens) (UniProt P10635); experiment: Cytochrome P450 Family 2 Subfamily D Member 6 (CYP2D6) small molecule antagonists: luciferase reporter qHTS assay (AID 1671196); also: nearly all actives have a fitted effect of over 50% in size; also: potency is read from the fitted curve at half-maximal effect
Procedure, shortened: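 Inhibition of CYP2D6 was gauged by loss of luminescence, since light produced tracks the luciferin generated from a proluciferin substrate. A 10 min room-temperature preincubation preceded 1 h NADPH-supported turnover.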

[6] = target: Cytochrome P450 2C9 (Homo sapiens) (UniProt P11712); experiment: Cytochrome P450 Family 2 Subfamily C Member 9 (CYP2C9) small molecule antagonists: luciferase reporter qHTS assay (AID 1671198); also: nearly all actives have a fitted effect of over 50% in size; also: potency is read from the fitted curve at half-maximal effect
Procedure, shortened: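 P450-Glo proluciferin substrate with CYP2C9 enzyme; 10 min RT preincubation, then NADPH regeneration 1 h at 37C; luciferin detection reagent 20 min RT, luminescence in relative luminescence units.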

[7] = target: Cytochrome P450 1A2 (Homo sapiens) (UniProt P05177); experiment: Cytochrome P450 Family 1 Subfamily A Member 2 (CYP1A2) small molecule antagonists: luciferase reporter qHTS assay (AID 1671199); also: nearly all actives have a fitted effect of over 50% in size; also: potency is read from the fitted curve at half-maximal effect
Procedure, shortened: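 Signal from luciferin formed by CYP1A2 from a proluciferin substrate is read as luminescence, expressed in relative luminescence units. Compounds sit with enzyme 10 min, NADPH-driven reaction runs 1 h, all at room temperature.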

[8] = target: Cytochrome P450 3A4 (Homo sapiens) (UniProt P08684); experiment: Cytochrome P450 Family 3 Subfamily A Member 4 (CYP3A4) small molecule antagonists: luciferase reporter qHTS assay (AID 1671201); also: nearly all actives have a fitted effect of over 50% in size; also: potency is read from the fitted curve at half-maximal effect
Procedure, shortened: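 Recombinant human CYP3A4 converts a proluciferin substrate to luciferin over 1 h at room temperature after NADPH regeneration solution is added (compound preincubated 10 min); detection reagent stops reaction, luminescence read 20 min later as relative units.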

[9] = target: Voltage-gated inwardly rectifying potassium channel KCNH2 (Homo sapiens) (UniProt Q12809); experiment: Human Ether-a-go-go-Related Gene (hERG) channel small molecule antagonists: fluorescence cell-based qHTS assay (AID 1671200); also: nearly all actives have a fitted effect of over 50% in size; also: potency is read from the fitted curve at half-maximal effect
Procedure, shortened: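 Thallium flux as potassium surrogate: FluxOR II dye loaded 1 h at room temperature into hERG-expressing U2OS cells, then stimulus buffer added after 10 min. Kinetic 480 nm excitation/540 nm emission read, 2 min.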

[10] = Caspase-3/7 induction in CHO-K1 cells by small molecules, qHTS assay (AID 1346980); also: nearly all actives have a fitted effect of over 15% in size
Procedure, shortened: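 Wild-type CHO-K1 cells exposed to compounds for 17hr at 37 C, 5% CO2. Caspase-3/7 activity then measured by Caspase-Glo 3/7 luminescence after 30min at room temperature.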

[11] = target: Nuclear receptor subfamily 1 group I member 2 (Rattus norvegicus) (UniProt Q9R1A7); experiment: Rat pregnane X receptor (rPXR) activation by small molecules, qHTS assay (AID 1346983); settings: rPXR luciferase reporter cells, One-Glo luminescence, 24 h; max activation: stronger effect = higher value; also: nearly all actives have a fitted effect of over 20% in size; also: potency is read from the fitted curve at half-maximal effect
Procedure, shortened: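 Cell-based rPXR activation assay: rPXR cells, 2,000 per well, rested 5hr at 37 C, then exposed to compounds in DMSO for 24 hr at 37 C. Luciferase activity read by One-Glo luminescence after 30 min at room temperature.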

[12] = target: Nuclear receptor subfamily 1 group I member 2 (Homo sapiens) (UniProt O75469); experiment: CYP3A4 induction through human pregnane X receptor (PXR) by small molecules, qHTS assay (AID 1346984); also: nearly all actives have a fitted effect of over 40% in size; also: potency is read from the fitted curve at half-maximal effect
Procedure, shortened: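 DPX-2 reporter cells; 24h cpd, 37C; Luciferin-IPA 3uM final x3h; One-Glo 30 min RT; lumi read.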

[13] = target: Nuclear receptor subfamily 1 group I member 2 (Homo sapiens) (UniProt O75469); experiment: Human pregnane X receptor (PXR) activation by small molecules, qHTS assay (AID 1346985); also: nearly all actives have a fitted effect of over 40% in size
Procedure, shortened: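 DPX-2 cells (HepG2 co-transfected with a PXR response element and a CYP3A4-promoter luciferase construct) were seeded at 2,000 per well, rested 5 hr at 37C, then exposed to DMSO-dissolved compounds for 24 hr. Activation was read as luciferase luminescence.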

[14] = target: Cytochrome P450 2C19 (Homo sapiens) (UniProt P33261); experiment: Cytochrome P450 Family 2 Subfamily C Member 19 (CYP2C19) small molecule antagonists: luciferase reporter qHTS assay (AID 1671197); also: nearly all actives have a fitted effect of over 65% in size; also: potency is read from the fitted curve at half-maximal effect
Procedure, shortened: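 Light output is proportional to CYP2C19 activity: proluciferin substrate is converted to luciferin, then detected by a luciferin detection reagent that also stops the 1 h, 37C NADPH-driven reaction. Ketoconazole serves as positive control.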
% is scaled to controls: 0 for no effect and ±100 for the full control effect.

Cytochrome P450 3A4 (Homo sapiens), sequence (P08684 whole entry, looked up): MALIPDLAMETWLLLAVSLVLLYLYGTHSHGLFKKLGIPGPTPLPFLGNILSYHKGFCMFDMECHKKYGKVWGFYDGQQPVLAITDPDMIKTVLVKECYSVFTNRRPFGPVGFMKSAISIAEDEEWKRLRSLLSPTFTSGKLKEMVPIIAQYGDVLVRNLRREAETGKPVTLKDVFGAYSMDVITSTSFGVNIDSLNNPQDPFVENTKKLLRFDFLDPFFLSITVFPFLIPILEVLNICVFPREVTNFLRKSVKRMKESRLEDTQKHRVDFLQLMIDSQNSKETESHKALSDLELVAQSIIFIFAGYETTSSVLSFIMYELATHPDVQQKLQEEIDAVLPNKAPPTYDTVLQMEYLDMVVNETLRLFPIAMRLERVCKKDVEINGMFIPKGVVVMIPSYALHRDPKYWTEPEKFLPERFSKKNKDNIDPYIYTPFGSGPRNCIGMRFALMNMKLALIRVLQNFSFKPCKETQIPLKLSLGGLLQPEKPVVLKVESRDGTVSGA
Cytochrome P450 2C9 (Homo sapiens), sequence (P11712 whole entry, looked up): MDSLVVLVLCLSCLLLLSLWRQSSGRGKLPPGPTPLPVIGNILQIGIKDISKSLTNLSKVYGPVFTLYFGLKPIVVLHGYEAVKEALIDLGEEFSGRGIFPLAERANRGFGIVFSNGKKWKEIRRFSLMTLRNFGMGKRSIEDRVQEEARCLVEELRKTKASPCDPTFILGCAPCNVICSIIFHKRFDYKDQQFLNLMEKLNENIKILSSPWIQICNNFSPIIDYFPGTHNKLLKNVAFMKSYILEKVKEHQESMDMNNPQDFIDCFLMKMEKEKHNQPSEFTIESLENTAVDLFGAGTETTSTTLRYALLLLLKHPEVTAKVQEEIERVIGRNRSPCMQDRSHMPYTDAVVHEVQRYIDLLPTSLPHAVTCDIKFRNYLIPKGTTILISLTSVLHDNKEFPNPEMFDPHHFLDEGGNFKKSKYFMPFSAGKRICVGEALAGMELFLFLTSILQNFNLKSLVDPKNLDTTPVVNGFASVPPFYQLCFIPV
Cytochrome P450 2D6 (Homo sapiens), sequence (P10635 whole entry, looked up): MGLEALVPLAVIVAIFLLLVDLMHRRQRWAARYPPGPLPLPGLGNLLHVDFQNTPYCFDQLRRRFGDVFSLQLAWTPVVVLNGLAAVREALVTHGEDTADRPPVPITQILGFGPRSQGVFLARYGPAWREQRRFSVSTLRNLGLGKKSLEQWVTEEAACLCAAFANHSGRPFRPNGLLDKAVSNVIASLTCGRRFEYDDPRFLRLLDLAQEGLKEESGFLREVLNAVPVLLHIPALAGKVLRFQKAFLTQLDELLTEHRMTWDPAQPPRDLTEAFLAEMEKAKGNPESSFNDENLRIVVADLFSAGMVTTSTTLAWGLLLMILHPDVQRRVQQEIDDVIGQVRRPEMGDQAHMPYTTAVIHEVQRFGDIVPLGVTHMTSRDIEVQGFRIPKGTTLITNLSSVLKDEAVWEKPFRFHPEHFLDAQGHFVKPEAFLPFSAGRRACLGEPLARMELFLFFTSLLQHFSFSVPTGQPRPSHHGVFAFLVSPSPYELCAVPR
Nuclear receptor subfamily 1 group I member 2 (Homo sapiens), sequence (O75469 whole entry, looked up): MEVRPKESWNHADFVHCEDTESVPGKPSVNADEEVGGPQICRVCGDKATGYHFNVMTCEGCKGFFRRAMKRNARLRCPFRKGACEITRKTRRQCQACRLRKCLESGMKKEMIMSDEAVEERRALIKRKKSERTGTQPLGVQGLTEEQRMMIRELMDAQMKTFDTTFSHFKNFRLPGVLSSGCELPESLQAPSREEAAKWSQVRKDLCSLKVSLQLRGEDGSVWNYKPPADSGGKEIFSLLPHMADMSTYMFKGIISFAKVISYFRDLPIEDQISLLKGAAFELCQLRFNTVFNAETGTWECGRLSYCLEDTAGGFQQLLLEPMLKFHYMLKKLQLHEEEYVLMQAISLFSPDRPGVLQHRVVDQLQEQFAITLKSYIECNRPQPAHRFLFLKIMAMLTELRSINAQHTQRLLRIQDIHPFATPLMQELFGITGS
Cytochrome P450 1A2 (Homo sapiens), sequence (P05177 whole entry, looked up): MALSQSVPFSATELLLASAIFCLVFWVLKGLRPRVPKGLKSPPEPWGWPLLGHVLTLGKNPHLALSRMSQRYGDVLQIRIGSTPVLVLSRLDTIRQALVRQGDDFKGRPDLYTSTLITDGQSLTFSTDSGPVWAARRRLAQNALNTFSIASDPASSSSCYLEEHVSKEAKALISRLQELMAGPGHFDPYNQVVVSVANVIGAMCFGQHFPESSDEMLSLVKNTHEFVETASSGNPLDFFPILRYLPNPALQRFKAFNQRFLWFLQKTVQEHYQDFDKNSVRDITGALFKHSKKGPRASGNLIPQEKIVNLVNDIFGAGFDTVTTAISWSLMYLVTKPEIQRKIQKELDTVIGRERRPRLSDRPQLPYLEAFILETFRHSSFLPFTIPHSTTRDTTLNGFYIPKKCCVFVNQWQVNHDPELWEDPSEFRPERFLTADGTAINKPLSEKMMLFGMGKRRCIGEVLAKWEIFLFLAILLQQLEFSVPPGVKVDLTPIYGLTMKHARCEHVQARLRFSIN
Nuclear receptor subfamily 1 group I member 2 (Rattus norvegicus), sequence (Q9R1A7 whole entry, looked up): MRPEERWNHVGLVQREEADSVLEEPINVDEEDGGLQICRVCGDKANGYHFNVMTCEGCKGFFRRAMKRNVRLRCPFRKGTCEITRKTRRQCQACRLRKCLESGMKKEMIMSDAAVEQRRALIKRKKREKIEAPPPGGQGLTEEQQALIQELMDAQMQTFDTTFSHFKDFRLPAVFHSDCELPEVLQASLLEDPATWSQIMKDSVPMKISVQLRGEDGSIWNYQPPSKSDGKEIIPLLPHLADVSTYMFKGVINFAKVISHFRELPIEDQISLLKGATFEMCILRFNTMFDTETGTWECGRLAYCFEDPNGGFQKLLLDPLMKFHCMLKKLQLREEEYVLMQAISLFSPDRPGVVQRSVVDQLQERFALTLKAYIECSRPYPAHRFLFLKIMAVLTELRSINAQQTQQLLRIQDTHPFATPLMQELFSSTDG
Voltage-gated inwardly rectifying potassium channel KCNH2 (Homo sapiens), sequence (Q12809 whole entry, looked up): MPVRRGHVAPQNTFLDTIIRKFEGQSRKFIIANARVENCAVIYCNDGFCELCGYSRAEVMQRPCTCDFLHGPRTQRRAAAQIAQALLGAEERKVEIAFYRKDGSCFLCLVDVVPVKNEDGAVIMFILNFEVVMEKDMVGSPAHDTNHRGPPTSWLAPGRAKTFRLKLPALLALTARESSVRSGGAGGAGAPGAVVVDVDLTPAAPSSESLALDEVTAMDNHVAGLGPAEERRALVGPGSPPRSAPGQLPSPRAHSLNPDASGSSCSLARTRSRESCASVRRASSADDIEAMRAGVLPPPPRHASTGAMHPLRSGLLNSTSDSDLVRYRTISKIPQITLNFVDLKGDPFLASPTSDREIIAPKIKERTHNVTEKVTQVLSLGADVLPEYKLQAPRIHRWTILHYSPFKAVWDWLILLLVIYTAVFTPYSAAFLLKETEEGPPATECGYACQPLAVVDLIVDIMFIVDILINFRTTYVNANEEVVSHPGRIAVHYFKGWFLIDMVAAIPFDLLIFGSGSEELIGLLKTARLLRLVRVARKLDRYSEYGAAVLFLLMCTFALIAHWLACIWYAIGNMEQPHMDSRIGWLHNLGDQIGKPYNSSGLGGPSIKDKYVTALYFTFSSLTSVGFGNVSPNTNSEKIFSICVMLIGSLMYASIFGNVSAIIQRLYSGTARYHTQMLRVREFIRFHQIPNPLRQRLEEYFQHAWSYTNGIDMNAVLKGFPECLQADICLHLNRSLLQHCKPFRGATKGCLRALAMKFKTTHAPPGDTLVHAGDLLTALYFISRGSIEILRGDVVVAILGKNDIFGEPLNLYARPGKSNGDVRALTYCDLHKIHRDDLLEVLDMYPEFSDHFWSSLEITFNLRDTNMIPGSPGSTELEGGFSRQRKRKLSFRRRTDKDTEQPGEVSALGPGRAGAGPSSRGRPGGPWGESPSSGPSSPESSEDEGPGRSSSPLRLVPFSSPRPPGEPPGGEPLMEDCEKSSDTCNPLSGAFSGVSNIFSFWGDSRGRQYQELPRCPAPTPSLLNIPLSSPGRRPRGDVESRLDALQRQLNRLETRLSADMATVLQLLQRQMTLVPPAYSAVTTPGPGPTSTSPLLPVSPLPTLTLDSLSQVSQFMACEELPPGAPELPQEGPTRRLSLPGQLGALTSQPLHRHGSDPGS
Cytochrome P450 2C19 (Homo sapiens), sequence (P33261 whole entry, looked up): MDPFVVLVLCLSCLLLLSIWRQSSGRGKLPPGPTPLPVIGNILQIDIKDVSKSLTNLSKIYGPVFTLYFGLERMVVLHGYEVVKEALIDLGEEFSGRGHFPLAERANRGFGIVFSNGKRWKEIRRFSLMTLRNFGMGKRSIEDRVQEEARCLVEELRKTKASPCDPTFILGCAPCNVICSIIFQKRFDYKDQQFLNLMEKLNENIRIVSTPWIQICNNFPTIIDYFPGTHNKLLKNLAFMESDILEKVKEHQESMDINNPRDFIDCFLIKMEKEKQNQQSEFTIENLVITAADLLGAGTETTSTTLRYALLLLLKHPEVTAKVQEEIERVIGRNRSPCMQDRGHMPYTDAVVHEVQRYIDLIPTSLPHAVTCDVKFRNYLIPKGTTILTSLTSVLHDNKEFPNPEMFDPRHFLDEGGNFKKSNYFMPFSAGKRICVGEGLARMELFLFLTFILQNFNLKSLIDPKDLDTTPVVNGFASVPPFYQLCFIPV

CC(C)CCCCCCOC(=O)c1ccc(C(=O)OCCCCCCC(C)C)c(C(=O)OCCCCCCC(C)C)c1
active: Potency [6] 71 µM
inactive: outcome [1] | Potency [2] | Potency [3] | Potency [4] | Potency [5] | Potency [7] | Potency [8]

CC1=CC(=O)/C(=C(/C)O)C(=O)O1
active: Potency [6] 63.3 µM
inactive: outcome [1] | Potency [2] | Potency [3] | Potency [4] | Potency [5] | Potency [9] | Potency [8]

CCN(CC)CCOc1ccc2c(c1)C(=O)c1cc(OCCN(CC)CC)ccc1-2
active: Potency [2] 26.6 µM
inactive: outcome [1] | Potency [10] | max activation [11] 2.03% | Potency [12] | Potency [13] | Potency [14] | Potency [6] | Potency [9] | Potency [8]

CCCCc1cc2ccccc2c(OCCN(C)C)n1
inactive: outcome [1] | Potency [2] | Potency [3] | Potency [4] | max activation [11] 6.03% | Potency [12] | Potency [13] | Potency [14] | Potency [6] | Potency [8]
active: Potency [5] 4.36 µM | Potency [7] 0.436 µM | Potency [9] 3.38 µM

COc1ccc(C(C)=O)cc1
active: Potency [7] 29.1 µM
inactive: outcome [1] | Potency [2] | Potency [3] | Potency [4] | Potency [5] | Potency [14] | Potency [9] | Potency [8]

C=CC(=O)OCC(C)OCC(C)OCC(C)OC(=O)C=C (stereo not given)
active: Potency [2] 24.3 µM | Potency [14] 3.56 µM | Potency [6] 35.6 µM | Potency [7] 6.33 µM | Potency [8] 5.03 µM
inactive: outcome [1] | Potency [3] | Potency [4] | Potency [5]

Cc1ccc2c(ccc3ccccc32)c1
inactive: outcome [1] | Potency [2] | Potency [3] | Potency [8]
active: Potency [4] 54.6 µM | Potency [14] 35.7 µM | Potency [6] 35.7 µM | Potency [7] 3.18 µM

Oc1ccc(O)c2c(O)cccc12
inactive: outcome [1] | Potency [2] | Potency [10] | Potency [5] | Potency [6] | Potency [9] | Potency [8]
active: Potency [7] 39.6 µM

Cc1cc(NC(=O)C(=O)O)cc(C)c1Oc1ccc(O)c2c1CCC2
inactive: outcome [1] | Potency [2] | Potency [3] | Potency [4] | Potency [8]
active: Potency [14] 25.2 µM | Potency [6] 35.6 µM

Cl/C(=C\n1cncn1)c1ccc(Cl)cc1Cl
active: Potency [12] 22.4 µM | Potency [5] 15.5 µM | Potency [14] 1.38 µM | Potency [6] 15.5 µM | Potency [7] 1.55 µM
inactive: outcome [1] | Potency [2] | Potency [3] | max activation [11] -0.206% | Potency [13] | Potency [9] | Potency [8]

CC(=O)O[C@@H]1C(=O)O[C@@H]2[C@H]1OC(=O)[C@@H]2OC(C)=O
inactive: outcome [1] | Potency [2] | Potency [3] | Potency [4] | Potency [5] | Potency [14] | Potency [6] | Potency [9] | Potency [8]

O=C1c2cccc(O)c2C(=O)c2c(O)cc(CO)cc21
inactive: outcome [1] | Potency [2] | Potency [3] | Potency [5] | Potency [14] | Potency [9] | Potency [8]
active: Potency [4] 8.63 µM | Potency [7] 8.94 µM

O=C(c1ccccc1)c1ccc2n1CCC2C(=O)O (stereo not given)
inactive: outcome [1] | Potency [2] | Potency [3] | max activation [11] 4.49% | Potency [12] | Potency [13] | Potency [5] | Potency [14] | Potency [9] | Potency [8]

O=C(CC(=O)c1ccccc1)c1ccccc1
active: Potency [4] 65.7 µM | Potency [14] 24.1 µM | Potency [6] 38.2 µM | Potency [7] 3.82 µM
inactive: outcome [1] | Potency [10] | Potency [3] | Potency [8]

CN1CCC(=C2c3ccccc3C=Cc3ccccc32)CC1
active: Potency [5] 2.45 µM | Potency [14] 24.5 µM
inactive: outcome [1] | Potency [10] | Potency [3] | Potency [4] | Potency [6] | Potency [7] | Potency [8]

CCOc1ccc2[nH]cc(C(=O)NCc3ccccc3)c(=O)c2n1
active: Potency [4] 19.3 µM | Potency [14] 79.6 µM | Potency [6] 25.2 µM | Potency [7] 31.7 µM
inactive: outcome [1] | Potency [10] | Potency [3] | Potency [5] | Potency [9]

CN(C)CCCOc1nn(Cc2ccccc2)c2ccccc12
inactive: outcome [1] | Potency [2] | Potency [3]
active: Potency [9] 4.25 µM

O=c1[nH]cnc2ccccc12
active: Potency [4] 0.398 µM
inactive: outcome [1] | Potency [10] | Potency [3] | Potency [5] | Potency [6] | Potency [9] | Potency [8]

CCN1CCC[C@H]1CNC(=O)c1c(OC)ccc(Br)c1OC
inactive: Potency [2] | Potency [10] | Potency [3] | Potency [4] | max activation [11] 7.68% | Potency [12] | Potency [13] | Potency [14] | Potency [6] | Potency [7] | Potency [9] | Potency [8]

Nc1ccc(C(=O)N2CC3CC(CN(Cc4ccccc4)C3)C2)cc1
inactive: Potency [2] | Potency [10] | Potency [3] | Potency [4]

CCCCCc1ccc(N)cc1
active: Potency [5] 31.7 µM | Potency [14] 6.33 µM | Potency [6] 28.3 µM | Potency [7] 28.3 µM | Potency [8] 31.7 µM
inactive: outcome [1] | Potency [10] | Potency [3] | Potency [9]

CC[C@]12CCCN3CCc4c(n(c5ccccc45)C(=O)C1)[C@@H]32
active: Potency [2] 26.6 µM | Potency [11] 8.91 µM | Potency [5] 0.155 µM | Potency [14] 4.9 µM | Potency [9] 1.69 µM
inactive: outcome [1] | Potency [7]
